Compound activity from PubChem.
Only some compounds are listed: those with a hit (about 10% of all), similar ones and a draw of the others.
GPT2 inhibitor: inhibitors of human GPT2 alanine aminotransferase; Q8TD30; Recombinant GPT2, coupled pyruvate oxidase/HRP Amplex Red fluorescence; Potency, µM (series often up to 57.7 µM), for the others: at the top dose activity change, negative = inhibition, hits mostly inhibitors; actives 0.25% (n = 100,000); AID 1671188; also: potency is read from the fitted curve at half-maximal effect; % is scaled to controls: 0 for no effect and ±100 for the full control effect; nearly all actives have a fitted effect of over 60% in size
Target sequence (Q8TD30 whole entry, looked up): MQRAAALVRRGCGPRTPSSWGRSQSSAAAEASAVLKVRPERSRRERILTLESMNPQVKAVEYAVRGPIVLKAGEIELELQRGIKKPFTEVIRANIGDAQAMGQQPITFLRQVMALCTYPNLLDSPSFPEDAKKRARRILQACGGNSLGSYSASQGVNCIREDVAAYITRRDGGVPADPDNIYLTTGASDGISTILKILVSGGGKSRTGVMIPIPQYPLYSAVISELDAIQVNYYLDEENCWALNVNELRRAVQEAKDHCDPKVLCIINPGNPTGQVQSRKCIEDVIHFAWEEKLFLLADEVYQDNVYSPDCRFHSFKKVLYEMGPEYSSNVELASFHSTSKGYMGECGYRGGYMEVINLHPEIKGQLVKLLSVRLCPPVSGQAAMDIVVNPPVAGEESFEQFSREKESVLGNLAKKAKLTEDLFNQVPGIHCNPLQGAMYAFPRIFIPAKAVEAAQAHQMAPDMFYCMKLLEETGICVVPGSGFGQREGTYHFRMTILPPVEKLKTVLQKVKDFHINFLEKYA
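Fluorescence of coupled pyruvate oxidase/HRP/Amplex Red system (50uM Amplex, 30 min, dark) reports pyruvate formed by GPT2. Enzyme reaction: 10ng/uL GPT2, 2mM L-alanine, 250uM a-KG, 30 min room temperature, pH 7.5; 50uM AOA control.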
NPR1 antag: blocks ANP-stimulated signaling of human Npr1 receptor | P16066 | HEK293 hNpr1 GloSensor cGMP, ANP-stimulated luminescence | Potency, µM (top dose mostly 46.3 µM), for the others: at the highest dose activity change, negative = inhibition, usual class: inhibitors | actives 1.6% (n = 76,000); calls by dose curve; also: potency is read from the fitted curve at half-maximal effect; % is scaled to controls: 0 for no effect and ±100 for the full control effect; nearly all actives have a fitted effect of over 60% in size
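HEK293 cells stably expressing human Npr1 and cGMP GloSensor pGS-40F, loaded 2 h with 2% GloSensor reagent, given compound 30 min at room temperature. Luminescence read before and 20 min after 0.1 nM hNppA.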
FLuc inh: inhibitors of firefly (Photinus pyralis) luciferase; Potency, µM (highest dose often 115 µM), most hits filed as inhibitors; purified P. pyralis luciferase, luminescence, biochemical; AID 1347043; actives 2.5% (n = 76,000); also: potency is read from the fitted curve at half-maximal effect; % is scaled to controls: 0 for no effect and ±100 for the full control effect; nearly all actives have a fitted effect of over 65% in size
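Luminescence read by CCD imaging after purified firefly luciferase (10nM final) was added to substrate buffer holding 10uM D-luciferin and 10uM ATP, pH 7.5, pre-dosed with compound.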
HEK cytotox: HEK 293 cell cytotoxicity; HEK 293 viability, ATP luminescence (CellTiter-Glo), 48-72 h; Potency, µM (top dose mostly 115 µM), for the others: at the highest dose activity change, negative = cytotoxicity, hits mostly inhibitors; actives 6.6% (n = 94,000); AID 1345083; also: potency is read from the fitted curve at half-maximal effect; % is scaled to controls: 0 for no effect and ±100 for the full control effect; nearly all actives have a fitted effect of over 60% in size
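Cytotoxicity was scored by loss of ATP-coupled luminescence (CellTiter-Glo) in HEK 293 cells. Compound treatment ran 48 or 72 hr at 37 degree Celsius, 5% CO2, 95% humidity.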
3T3 cytotox: kills NIH 3T3 cells | actives 4.3% (n = 94,000) | AID 1345082 | Potency, µM (doses to about 96.7 µM), without a hit: at the top dose activity change, negative = cytotoxicity, most hits filed as inhibitors | NIH 3T3 viability, CellTiter-Glo ATP luminescence, 48-72 h; also: potency is read from the fitted curve at half-maximal effect; % is scaled to controls: 0 for no effect and ±100 for the full control effect; nearly all actives have a fitted effect of over 55% in size
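First NIH 3T3 cells are plated at 400 cells/well; next compound is pinned in; then plates incubate 48 or 72 hr at 37 °C; finally CellTiter-Glo is added and luminescence read after 10 min.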
GPT2 conf: human alanine aminotransferase 2 inhibition, confirmatory; Potency, µM, hits mostly inhibitors; shares compounds with GPT2 inhibitor; actives 90% (n = 95); GPT2 enzyme, coupled Amplex Red pyruvate fluorescence
An asterisk follows results filed as active; i = inactive; u = inconclusive; x = no result shown; ! = repeats disagree; [ ] = remark or other dose. Unless noted, calls follow the shape of the dose curve; as a rule, active = well fitted curve in the direction sought with a large enough effect; inconclusive = small, poorly fitted or top-dose-only effect, or another doubt; inactive = no such curve, though single readings can be large; an effect the other way counts as inactive or inconclusive.

SMILES	GPT2 inhibitor	NPR1 antag	FLuc inh	HEK cytotox	3T3 cytotox	GPT2 conf
O=C(CCC[C@@H]1[C@H]2CCCN3CCC[C@@H](CN1C(=O)CCc1ccccc1)[C@@H]23)N1CCOCC1	i	-2%	i	2%	i	x
O=C(c1cnccn1)N1CCC2(CC1)CCC(O)(CN1CCc3ccccc31)CC2	u	x	x	u	u	1.1*
COc1cc(-c2nc3c([nH]2)CCCNC3=O)ccc1O	u	6%	i	i	u	6.1*
c1ccc2c(CCNc3ccc(Nc4ccncc4)cc3)c[nH]c2c1	14µM*!	x	x	x	x	4.9*
Cn1nccc1OCc1cn2c(=O)n(C)cc(-c3ccc(F)cc3)c2n1	x	x	x	x	x	6.3*
Cc1nc2scc(CC(=O)NCC(C)C)n2c(=O)c1-c1cc(C)n(-c2cccc(Cl)c2)n1	i	7%	i	u	-10%	x
COc1cccc(-c2nn(-c3ccccc3)c(OC(C)=O)c2-c2ccc(NC(=O)c3ccco3)cc2)c1	u	-19%	i	-29%	-15%	7.7*
O=C(Nc1ncc(-c2cccc(F)c2)c2c1OCC2)c1ccncc1	0%[88.5 µM]	4%[70.6 µM]	i	-26%[172 µM]	u	x
C=CC(=O)Nc1cccc(Nc2nc(Nc3ccc(NC4CN(CCF)C4)cc3OC)ncc2C(F)(F)F)c1	8.9µM*	x	x	x	x	3.1*
CC(C)[C@]1(O)CN(C(=O)Cn2[nH]c3ccccc3c2=O)C[C@H]1C	u	5%	i	-6%	-2%	4.3*
CN(C)c1cccc(NCc2nc3c(n2Cc2ccccc2)C(=O)N(CCOc2ccccc2)CCN3)c1	i	-6%	i	u	u	x
COc1ccc(N2CC3(C2)CN(c2ccccc2)C(=O)O3)cc1OC	u	-5%[70.6 µM]	i	u	-25%[138 µM]	u
O=C(c1cccc(Cl)c1)N1CCC(C(=O)N2CCC(N3Cc4cccn4C3=O)CC2)CC1	0%	x	x	u	-26%	x
COc1cccc(CCC(=O)N2CCCC(c3nnnn3-c3ccccc3)C2)c1 (stereo unspecified)	i	x	x	-22%	u	x
O=C(NCc1cccc(Cl)c1)c1ccc2nc(-c3ccccn3)oc2c1	i	x	x	u	u	x
COCCNC(=O)c1cc(N2CCOCC2)cc2c1OCCN2C	x	x	x	x	x	1.6*
COc1ccc(-c2cn3cc(C(=O)NCc4cccs4)nc3s2)cc1	-11%	x	x	-3%	i	x
O=C(CCC[C@H]1NC[C@@H]2C[C@H]1CN(Cc1ccccc1)C2)Nc1ccc(N2CCOCC2)cc1	7.1µM*	-4%	u	0%	-16%	4.9*
c1cncc(-c2ccnc(NCCCN3CCCc4ccccc43)n2)c1	u	-18%	i	u	22µM*	2.2*
Cc1noc(C)c1C(=O)N1CC(N2C(=O)c3c(c(C)nn3-c3ccccc3)C2C2CC2)C1 (stereo unspecified)	x	x	x	u	-18%	x
Cc1ccc(CNC(=O)c2noc(-c3ccc4c(c3)OCO4)n2)cc1	i	-6%	u	u	-18%	x
COCC(=O)N1CCCN(Cc2cccnc2)c2ccccc21	i	3%	i	u	-4%	x
O=C(NCCc1ccc(F)cc1)c1ccc2nnc(-c3cc(F)ccc3F)n2c1	2%	x	x	u	u	x
COc1ccc(CNC(=O)N2CCOc3ccc(N(C)C)cc3C2)cc1	1.8µM*	x	x	u	-30%	0.86*
Cc1ccc(NC(=O)CCNc2c(C)nc3cnccn23)c(F)c1	u	-3%	i	-12%	-17%	6.9*
SMILES	GPT2 inhibitor	NPR1 antag	FLuc inh	HEK cytotox	3T3 cytotox	GPT2 conf
CCOc1cc(N2CCC(O)CC2)ccc1Nc1ncc2c(n1)N(C)c1ccccc1C(=O)N2C	12µM*	x	x	x	x	3.1*
O=C([C@H]1CCCN1C(=O)Nc1ccc(Cl)cc1)N1CCCC(c2nc3ccncc3[nH]2)C1 (stereo partly specified)	4%	x	x	-20%	-17%	x
CN(C)c1cccc(C(=O)N2CCNc3cnc(Nc4ccc(N5CCOCC5)cc4)nc3C2)c1	2µM*	-26%	i	u	-26%	1.9*
CN1CCCN(Cc2ccc3c(c2)OCO3)c2ccccc21	u	x	x	u	u	3.1*
OCC1(Cc2cccc(Cl)c2)CCCNC1 (stereo unspecified)	i	5%	i	0%	-7%	x
O=C(NCC(F)(F)F)C1CCN(c2nccc(Nc3ccccc3Cl)n2)CC1	i	x	x	u	u	x
O=C1C(Cl)=C(NCCN2CCOCC2)C(=O)c2ncccc21	1.4µM*	x	x	x	x	1.5*
O=C(O)C=Cc1ccc(O)c(O)c1	4.3µM*	x	x	x	x	3.4*
Cn1ncc2c(C(=O)Nc3ccccc3Cl)cc(-c3ccc(Cl)cc3Cl)nc21	i	x	x	-2%	3%	x
Cn1ncc2c(C(=O)NCc3cccc(C(F)(F)F)c3)cc(-c3ccc(Cl)cc3Cl)nc21	-13%	x	x	-3%	u	x
